# Laboratory results: PubChem BioAssay (NCI)
# About 83,000 compounds went through this panel and 20% of them were active in at least one assay; those are over-represented in the sample as a whole.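 96-well plates, one dose, 48 hours. Percent growth reported; active if below 10.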 A number with no mark means an inactive call. Calls of active or inactive are those of the source.
# System: CAKI-1 renal
# Experiment: NCI-60 one-dose screen, 48 h (100 = growth as untreated, 0 = no growth, -100 = all killed)
# Conditions: 10 µM
# Method: Growth inhibition of the CAKI-1 human tumor cell line is measured as a screen for anti-cancer activity. Cells are grown in 96 well plates and exposed to the test compound for 48 hours. Compounds are tested at a single concentration, which is 10^-5 M for most compounds. The reported endpoint is percent growth (GI% or GIPRCNT), where numbers from 0 - 100% represent growth inhibition, and numbers from -100% - 0 represent cell death. For example, a value of 40 represents 60% growth inhibition. A value of 0 means no net growth occurred over the course of the experiment. A value of -40 indicates 40% of cells at the beginning of the experiment died by the end of the experiment. A value of -100 means all cells are dead at the end of the experiment.
# NCI-60 Human Tumor Cell Lines Screen was performed using the standard one-dose NCI protocol, which is described in more detail at https://dtp.cancer.gov/discovery_development/nci-60/default.htm.
# Compounds with GIPRCNT values below 10 were considered active. Activity score was based on GIPRCNT using the following formula: […]
# Score is 0 for GIPRCNT values of 100 or above, 50 for GIPRCNT values of 0, and 100 for GIPRCNT values of -100.
row,SMILES,growth
1,Cc1ccc(-c2cc(C(=O)N=Nc3c(O)[nH]c4ccc(Br)cc34)c3ccccc3n2)cc1,73.6%
2,COc1ccc(NC(=O)Nc2ccc(OCC(=O)N=Nc3c(O)[nH]c4ccc([N+](=O)[O-])cc34)cc2)cc1,92.5%
3,O=C(Nc1cccc(C(F)(F)F)c1)c1cncc(C#Cc2cnc3ccc(N4CCOCC4)nn23)c1,6.18% (active)
4,O=c1c2ccccc2nc(COc2ccccc2)n1/N=C/c1ccc(N2CCOCC2)cc1,51.9%
5,COc1cc2c3c(n(CCCNC(C)C)c(=O)c2cc1OC)-c1nc2c(cc1C3=O)OCO2,13.7%
6,O=c1[nH][nH]c(Nc2ccccc2)c1N=Nc1ccc(F)cc1,59.3%
7,O=C(Nc1cccc([N+](=O)[O-])c1)Nc1cccc([N+](=O)[O-])c1,83.7%
8,CN(CCF)c1ccc(/C=C/C(=O)c2ccc(N)cc2O)cc1,60.4%
9,COc1cnc2c(c1)C(=O)c1c-2n(CCCNCCO)c(=O)c2cc(OC)c(OC)cc12,12%
10,Cc1ccc(-c2cc(-c3cc4ccccc4nc3Cl)[nH]c(=O)n2)cc1,24.8%
11,C=C(C)[C@@H]1CC[C@]2(C)[C@H](CC=C3[C@@H]4CC(C)(C)CC[C@]4(C(=O)N4CCOCC4)CC[C@]32C)[C@@]1(C)CCCN,-96.3% (active)
12,CC(C)C1=C[C@@]23CC[C@@H]4[C@](C)(CCC[C@]4(C)C(=O)NCc4ccccc4)[C@H]2C[C@@H]1[C@H]1C(=O)CCC(=O)[C@H]13,88.7%
13,O=C(N/N=C/c1ccc(B(O)O)o1)c1[nH]c2ccc(Br)cc2c1-c1ccccc1,30%
14,CCOC(=O)N/C(=C1/OCCN1C)[P+](c1ccccc1)(c1ccccc1)c1ccccc1,102%
15,O/N=C(\CSc1nnc(-c2c[nH]c3ccccc23)n1-c1ccccc1)c1ccc(Br)cc1,-94.3% (active)
16,Cc1noc2c(Cc3ccccc3)nn(CC(=O)N/N=C/c3ccc(F)cc3)c(=O)c12,33.2%
17,O=C1CCC(N2Cc3cc(NC(=O)COc4ccccc4)ccc3C2=O)C(=O)N1 (stereo not given),92.3%
18,COc1ccc(C(C)=C(c2ccc(OCCCN(C)C)cc2)c2ccc(OCCCN(C)C)cc2)cc1,-100% (active)
19,Cc1ccc(C(=O)CSc2nnc(-c3c[nH]c4ccccc34)n2-c2ccccc2)cc1,12.4%
20,Cc1ccc(CSc2nc(Cl)c(C#N)c(-c3ccc(F)cc3)n2)cc1,67.1%

row,SMILES,growth
1,CC1(c2ccccc2)NC(=O)N(CC(=O)Nc2ccc(C(=O)/C=C/c3ccc(Br)cc3)cc2)C1=O (stereo not given),39.5%
2,O=C1NC(=NC23CC4CC(CC(C4)C2)C3)N/C1=C\c1ccc2ncoc2c1,7.48% (active)
3,COc1cccc(C(N)=Nc2ccc(OCCCCCCn3cncn3)cc2)c1,39.1%
4,COc1cc(NC(=O)CSc2nnc(-c3ccc4nc(-c5ccc(Cl)cc5)[nH]c4c3)o2)cc(OC)c1OC,67.8%
5,CC1(C)CC[C@]2(C(=O)NCCCNCCCCNCCCN)CC[C@]3(C)C(=CC[C@@H]4[C@@]5(C)Cc6c([nH]c7ccccc67)C(C)(C)[C@@H]5CC[C@]43C)[C@H]2C1,78%
6,Cn1cc(-c2cc(N)n3nc(-c4c[nH]c5ccc(Br)cc45)cc3n2)c2cc(Br)cnc21,-69.1% (active)
7,C=CCn1c(SCC(=O)Nc2ccc(C(=O)/C=C/c3ccccc3)cc2)nnc1-c1c[nH]c2ccccc12,57.3%
8,O=c1oc2ccc(-c3ccc(F)cc3F)cc2c(=O)n1-c1ccc(F)cc1,-24.1% (active)
9,O=C1Nc2ccc(Cl)cc2/C1=C/c1cccc(OCc2ccccn2)c1,-7.95% (active)
10,CC(=O)NNc1ccc2nnc(-c3ccc(Br)cc3)n2n1,90.3%
11,Nc1nnc(-c2c[nH]c3ccc(F)cc23)c(-c2c[nH]c3ncccc23)n1,33.9%
12,Cc1cccc(-c2nc(Nc3ccccc3C(=O)O)c3ccccc3n2)c1,52.4%
13,CC(C)(C)Nc1nc2cc(Cl)c(Cl)cc2nc1S(C)(=O)=O,53.2%
14,COc1ccc(-c2nc(-c3ccccc3)c(-c3ccccc3)n2-c2ccc(S(=O)(=O)Nc3ncccn3)cc2)cc1OC,76.5%
15,COc1ccc([C@H]2C(C(=O)c3ccc(Cl)cc3)C3(N[C@@H]2c2ccccc2)C(=O)Nc2ccc(Br)cc23)cc1 (stereo not given in full),2.8% (active)
16,COc1ccc2[nH]c(O)c(N=NC(=O)c3cc(-c4ccc(C)cc4)nc4ccccc34)c2c1,95.5%
17,NS(=O)(=O)c1ccc(N=Nc2c(O)n(CC(=O)Nc3ccccc3Br)c3ccccc23)cc1,23.7%
18,CC1(C)CC[C@]23CC[C@]4(C)[C@H](CC[C@@H]5[C@@]6(C)CC[C@H](N)C(C)(C)[C@@H]6CC[C@]54C)[C@H]2[C@H]1OC3=O,-98.2% (active)
19,Cn1cc(/C=N/Nc2ccnc3cc(Cl)ccc23)c2ccccc21,-85.3% (active)
20,CN1CCN(c2ccc(C(=O)/C=C/c3ccc(OC(F)F)cc3)cc2)CC1,65.8%
